Experiment: enhancers of NK cell killing of ovarian tumor cells, primary screen, imaging, OVCAR3, primary NK cells, calcein-AM imaging (AID 1508625);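 also: compound given to NK cells 16 h before adding targets at 1.5 to 1 ratio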
Settings: OVCAR3 lysis by primary NK cells, at 5 µM; z-score: measured here: robust Z-score, single-point normalisation

Point of comparison: `Cc1cc(C)c(S(=O)(=O)NCc2ccc(C(=O)NCCc3ccc(Cl)cc3)cc2)c(C)c1`, corrected activity, negative = more killing -5.64%. Against it:
- CCN(CC)CCCn1c(=S)[nH]c2cc(C(=O)OC)ccc2c1=O — higher, -3.76%
- COCCNCC(O)Cn1c2ccccc2c2ccccc21 (stereo not drawn) — higher, 2.4%
- CCCCOc1ccc(C(=O)N2CCN(C(=O)N(C)C)CC2)cc1 — higher, -0.23%
- COc1ccc(CN2c3cccc[n+]3CC2(O)c2ccc(Cl)cc2)cc1 (stereo not drawn) — higher, 0.199%
- Cc1ccc(S(=O)(=O)n2nc(OC(=O)c3ccc(C)c(C)c3)cc2N)cc1 — higher, -5.25%
- CCOC(=O)Cc1ccc(N(Cc2cccs2)S(=O)(=O)c2ccc([N+](=O)[O-])cc2)cc1 — lower, -7.32%
- O=C(NC1CCCCCC1)c1coc(=O)c2ccccc12 — higher, -2.46%
- CCCC(=O)Nc1cc(-c2nc3ccc(C)cc3o2)ccc1Cl — higher, -2.67%
- CC(C)(C)NC(=O)C(=O)NN=Cc1cccc(Br)c1 — higher, -4.27%
- O=C(c1ccc2c(=O)n(-c3ccc(F)cc3)c(=S)[nH]c2c1)N1CCc2ccccc2C1 — higher, -0.906%
- COc1ccc2c(c1)c(C(C)=O)c(C)n2-c1ccccc1C — higher, -0.941%
- Cc1onc(-c2ccccc2)c1C(=O)Nc1cccc2c1C(=O)c1ccccc1C2=O — higher, -2.48%
- Cc1ccc(NC(=O)CSc2ccc(Nc3ccc(C)cc3)nn2)cc1 — higher, -2.33%
- Cc1c(NC(=O)COc2ccc(Oc3ccccc3)cc2)c(=O)n(-c2ccccc2)n1C — higher, 1.22%
- COC(=O)c1ccc(Sc2ccc(C)cc2)c([N+](=O)[O-])c1 — higher, -2.5%
- CCOc1ccc(-c2cc(=O)c3ccccc3o2)cc1 — lower, -6.12%
- Cc1ccc2c(N)c(C#N)sc2n1 — higher, -0.436%
- O=C(NN=Cc1cccc2ccccc12)c1cncc(Br)c1 — lower, -7.56%
- Cc1cc2oc(=O)c3c(c2c2occ(-c4ccc(Br)cc4)c12)CCC3 — higher, -4.94%
- O=C(Nc1c[nH]c(=O)[nH]c1=O)c1ccc(N2C(=O)C3C4C=CC(C4)C3C2=O)cc1 (stereo not drawn) — higher, 0.344%
- CCOc1ccc(NC(=O)C2c3ccccc3Oc3ccccc32)c([N+](=O)[O-])c1 — higher, -0.899%
- Cc1c(C(=O)NCc2cccs2)oc2ccc(S(=O)(=O)N3CCC(C)CC3)cc12 — lower, -7.39%
- Cc1c(C(=O)NCCc2ccccc2)oc2ccc(S(=O)(=O)N3CCCC3)cc12 — higher, -4.9%
- CC(C)c1ccc(NC(=O)C2c3ccccc3C(=O)N(C)C2c2cccs2)cc1 (stereo not drawn) — lower, -7.64%
- O=C(NC(=S)NN1CCOCC1)c1ccc(Br)cc1 — higher, -1.04%
- COCc1cccc(NS(=O)(=O)Cc2ccccc2)c1 — higher, 0.328%
- Cc1ccc(-n2cnc3cc(C(=O)NC4CCCC4)ccc32)cc1Cl — higher, -3.42%
- CNC(=O)C(C)Oc1cccc(Cl)c1 (stereo not drawn) — higher, -2.63%
- O=C(Nc1cccc(Br)c1)c1ccc2snnc2c1 — higher, -3.91%
- CC1=C(C(=O)OCCc2ccccc2)C(c2coc3ccc(C)cc3c2=O)C2=C(CC(c3cccs3)CC2=O)N1 (stereo not drawn) — higher, 0.37%
- O=C(CCCC(=O)Nc1cccc(Cl)c1)Nc1cccc(Cl)c1 — higher, -2.22%
- O=[N+]([O-])c1ccc(OCc2ccc(Br)cc2)cc1 — higher, -1.79%
- Cc1ccc(C)c(N=Cc2c(C)[nH]c3ccccc23)c1 — higher, -2.79%
- COC(=O)c1ccc(NC(=O)CN2CCN(CC#N)CC2)cc1 — higher, -5.45%
- CCOc1ccc2nc(NC(=O)CCC(=O)OCC(F)(F)F)sc2c1 — higher, -3.74%
- CCN(C(=O)c1c(-c2ccccc2)noc1C)C1CCCCC1 — higher, -2.37%
- O=C(O)c1cccc(N2C(=O)c3ccc(C(=O)c4ccc5c(c4)C(=O)N(c4cccc(C(=O)O)c4)C5=O)cc3C2=O)c1 — higher, -1.17%
- Cc1ccc2c(c1)NCC(C(=O)O)O2 (stereo not drawn) — higher, -4.87%

Point of comparison: `O=C(Nc1cccc(Br)c1)c1ccc2snnc2c1`, z-score -1.17. Against it:
- CCN(CC)CCCn1c(=S)[nH]c2cc(C(=O)OC)ccc2c1=O — higher, -0.997
- COCCNCC(O)Cn1c2ccccc2c2ccccc21 (stereo not drawn) — higher, 0.916
- Cc1cc(C)c(S(=O)(=O)NCc2ccc(C(=O)NCCc3ccc(Cl)cc3)cc2)c(C)c1 — lower, -1.38
- CCCCOc1ccc(C(=O)N2CCN(C(=O)N(C)C)CC2)cc1 — higher, -0.128
- COc1ccc(CN2c3cccc[n+]3CC2(O)c2ccc(Cl)cc2)cc1 (stereo not drawn) — higher, 0.0419
- Cc1ccc(S(=O)(=O)n2nc(OC(=O)c3ccc(C)c(C)c3)cc2N)cc1 — lower, -1.67
- CCOC(=O)Cc1ccc(N(Cc2cccs2)S(=O)(=O)c2ccc([N+](=O)[O-])cc2)cc1 — lower, -1.98
- O=C(NC1CCCCCC1)c1coc(=O)c2ccccc12 — higher, -0.781
- CCCC(=O)Nc1cc(-c2nc3ccc(C)cc3o2)ccc1Cl — lower, -1.43
- CC(C)(C)NC(=O)C(=O)NN=Cc1cccc(Br)c1 — lower, -1.82
- O=C(c1ccc2c(=O)n(-c3ccc(F)cc3)c(=S)[nH]c2c1)N1CCc2ccccc2C1 — higher, -0.288
- COc1ccc2c(c1)c(C(C)=O)c(C)n2-c1ccccc1C — higher, -0.487
- Cc1onc(-c2ccccc2)c1C(=O)Nc1cccc2c1C(=O)c1ccccc1C2=O — higher, -1.02
- Cc1ccc(NC(=O)CSc2ccc(Nc3ccc(C)cc3)nn2)cc1 — higher, -0.695
- Cc1c(NC(=O)COc2ccc(Oc3ccccc3)cc2)c(=O)n(-c2ccccc2)n1C — higher, 0.434
- COC(=O)c1ccc(Sc2ccc(C)cc2)c([N+](=O)[O-])c1 — higher, -0.675
- CCOc1ccc(-c2cc(=O)c3ccccc3o2)cc1 — lower, -2.28
- Cc1ccc2c(N)c(C#N)sc2n1 — higher, -0.166
- O=C(NN=Cc1cccc2ccccc12)c1cncc(Br)c1 — lower, -2.98
- Cc1cc2oc(=O)c3c(c2c2occ(-c4ccc(Br)cc4)c12)CCC3 — lower, -1.48
- O=C(Nc1c[nH]c(=O)[nH]c1=O)c1ccc(N2C(=O)C3C4C=CC(C4)C3C2=O)cc1 (stereo not drawn) — higher, 0.184
- CCOc1ccc(NC(=O)C2c3ccccc3Oc3ccccc32)c([N+](=O)[O-])c1 — higher, -0.37
- Cc1c(C(=O)NCc2cccs2)oc2ccc(S(=O)(=O)N3CCC(C)CC3)cc12 — lower, -1.84
- Cc1c(C(=O)NCCc2ccccc2)oc2ccc(S(=O)(=O)N3CCCC3)cc12 — lower, -1.22
- CC(C)c1ccc(NC(=O)C2c3ccccc3C(=O)N(C)C2c2cccs2)cc1 (stereo not drawn) — lower, -1.9
- O=C(NC(=S)NN1CCOCC1)c1ccc(Br)cc1 — higher, -0.33
- COCc1cccc(NS(=O)(=O)Cc2ccccc2)c1 — higher, 0.183
- Cc1ccc(-n2cnc3cc(C(=O)NC4CCCC4)ccc32)cc1Cl — higher, -0.921
- CNC(=O)C(C)Oc1cccc(Cl)c1 (stereo not drawn) — lower, -1.46
- CC1=C(C(=O)OCCc2ccccc2)C(c2coc3ccc(C)cc3c2=O)C2=C(CC(c3cccs3)CC2=O)N1 (stereo not drawn) — higher, 0.141
- O=C(CCCC(=O)Nc1cccc(Cl)c1)Nc1cccc(Cl)c1 — higher, -0.828
- O=[N+]([O-])c1ccc(OCc2ccc(Br)cc2)cc1 — higher, -0.994
- Cc1ccc(C)c(N=Cc2c(C)[nH]c3ccccc23)c1 — lower, -1.18
- COC(=O)c1ccc(NC(=O)CN2CCN(CC#N)CC2)cc1 — lower, -2.05
- CCOc1ccc2nc(NC(=O)CCC(=O)OCC(F)(F)F)sc2c1 — lower, -1.41
- CCN(C(=O)c1c(-c2ccccc2)noc1C)C1CCCCC1 — higher, -0.905
- O=C(O)c1cccc(N2C(=O)c3ccc(C(=O)c4ccc5c(c4)C(=O)N(c4cccc(C(=O)O)c4)C5=O)cc3C2=O)c1 — higher, -0.363
- Cc1ccc2c(c1)NCC(C(=O)O)O2 (stereo not drawn) — lower, -1.31
